The source of these data is PubChem BioAssay AID624464 (National Center for Advancing Translational Sciences (NCATS), 2012).

The campaign covered roughly 360,000 compounds. About 810 (0.23%) were called active. What follows is part of a selection rich in actives, with near analogues and random picks from the rest. A number with no mark means an inactive call. Cut-off read from the data, not from the text of the source: active = potentiation above about 50%; inconclusive = mostly about 30% to 49%; inactive = weaker than that.

The target of this assay is D(2) dopamine receptor (Homo sapiens) (UniProt P14416). In words: Beta-Arrestin HTS for Positive Allosteric Modulators of the Human D2 Dopamine Receptor: Potentiators. As to conditions: DiscoveRx D2 beta-arrestin cells, luminescence, 90 min; active compounds read high; 100% = 57 uM dopamine signal. The text has this: There is great interest in identifying small molecule ligands for G-protein coupled receptors (GPCRs) as nearly 50% of all FDA-approved drugs target these important receptor proteins. […] Amongst the dopamine receptors (DARs), the D2 is arguably one of the most validated drug targets in neurology and psychiatry. For instance, all receptor-based antiparkinsonian drugs primarily work via stimulating the D2 DAR, whereas all FDA-approved antipsychotic agents are antagonists of this receptor. The D2 DAR is also therapeutically targeted in other disorders such as restless legs syndrome, tardive dyskinesia, Tourette's syndrome, and hyperprolactinemia.
D(2) dopamine receptor (Homo sapiens), sequence (P14416 whole entry, looked up): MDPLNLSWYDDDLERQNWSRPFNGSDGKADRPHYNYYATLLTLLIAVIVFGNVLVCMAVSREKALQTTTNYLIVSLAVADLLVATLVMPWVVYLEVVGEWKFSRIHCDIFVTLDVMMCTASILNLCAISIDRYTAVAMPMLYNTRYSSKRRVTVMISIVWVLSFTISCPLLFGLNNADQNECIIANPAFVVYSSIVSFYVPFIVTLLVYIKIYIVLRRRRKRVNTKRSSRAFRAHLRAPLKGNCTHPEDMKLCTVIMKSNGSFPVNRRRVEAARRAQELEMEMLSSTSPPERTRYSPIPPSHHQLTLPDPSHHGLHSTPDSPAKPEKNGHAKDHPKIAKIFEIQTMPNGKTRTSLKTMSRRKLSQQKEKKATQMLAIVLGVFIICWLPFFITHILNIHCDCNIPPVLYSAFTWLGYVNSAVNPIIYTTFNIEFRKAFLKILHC
To this end, a miniaturized qHTS screen was developed to be screened against the Molecular Libraries Small Molecule Repository (MLSMR). This assay seeks to identify potentiators against the D2 DAR.
NIH Molecular Libraries Probe Production Network [MLPCN]
NIH Chemical Genomics Center [NCGC]
PI Name: David Sibley, National Institutes of Neurological Disorders and Stroke
DiscoveRx D2 cells were thawed from frozen stock and seeded at 2,100 cells/ 3 uL/well media (DiscoveRx Plating Reagent 2) with MultiDrop Combi dispenser (Thermo Scientific, Logan, UT) onto white tissue culture treated 1536-well Aurora plates (Brooks Automation, Chelmsford, MA) and allowed to attach overnight at 37 deg C, 5% CO2. Next, 23 nL/well of compound solutions in DMSO were added with a pintool transfer (Kalypsis, San Diego, CA). As the positive control, 1 uL/well dopamine (EC100, 57 uM final concentration) diluted in buffer (HBSS + 10 mM HEPES + SMB + 0.1 %Tween-20) was dispensed to 1 column of each plate. EC20 (Dopamine at 50 nM final concentration) was dispensed to the rest of the plate except columns 1 &2 which were used as negative control (EC=0, buffer only), 1 uL/well as well. The cells were stimulated by compounds and dopamine for 90 minutes at 37 deg C, 5% CO2, after which 1.5 uL/well of DiscoveRx detection reagent was added with BioRAPTR FRD dispenser. The detection reagent was prepared by mixing of Galacton Star Substrate, Emerald II solution and PathHunter buffer (supplied by the assay kit) together at 1:5:19 proportion accordingly just prior to dispensing. The plates were incubated at ambient temperature for 1 hour and then the luminescent signal was read on ViewLux plate reader (PerkinElmer, Waltham, MA).
In the case of `Cc1nn(CC(=O)Nc2ccc(C#N)cc2)c(C)c1[N+](=O)[O-]`, the potentiation is -8.67%. Consider `CC(=O)N1CCN(c2ccc(NCc3ccc(C(C)C)cc3)cc2)CC1`, for which the potentiation is 62.8% (active). With `COc1cccc2c1C(=O)c1c(O)c3c(c(O)c1C2=O)CC(O)(C(C)=NNC(=O)c1ccc(Cl)c(Cl)c1)CC3OC1CC(N)C(O)C(C)O1` (centres undefined), the potentiation was -9.55%. Take `CCOc1ccc(N2C(=O)CC(N(O)c3ccccc3)C2=O)cc1` (centres undefined): the potentiation was 51.5% (active). Next, `COc1cccc(N2CC(C(=O)NCc3n[nH]c(=O)c4ccccc34)CC2=O)c1` (centres undefined): -3.09%; `Cc1ccc(NC(=O)COC(=O)CN2CCCCCC2=O)c(C)c1`: -1.65%; `O=C(O)CCCC(=O)Nc1ccccc1-n1ccnc1`: -9.58%. For `CC1(C)CCSC(/C=C/c2ccccc2)=N1`, the potentiation is -38.8%. Then `CNc1cnc(-c2cc(OC)c(OC)c(OC)c2)cn1`, with 0.325%; and `C[C@@H](NC(=O)[C@@H]1Cc2ccccc2CN1)C(=O)NC1CCCC1`, with -3.01%.

Consider `CCOC(=O)c1cc(-c2sc(NC(=O)c3ccccc3)nc2C)n(-c2ccc(Br)cc2)n1`, for which the potentiation was 2.35%. On to `O=C(CCc1ccccc1)Nc1ccc(NC(=O)C2CCCCC2)nc1`, for which the potentiation is -8.09%. Next, `NC(Cc1ccc(F)cc1)c1csc(Nc2nncc3ccccc23)n1` (centres undefined): 0.276%. In the case of `CCOc1ccc(CCNC(=O)CCc2nnc3ccc(N4CCCC4)nn23)cc1OCC`, the potentiation is 2.77%. Then `COc1ccc(-c2nnc(SC(C)C(=O)NC3CC3)o2)cc1` (centres undefined), with 0.965%; and `O=C(CCNS(=O)(=O)c1ccccc1C(F)(F)F)Nc1ccncc1`, with 0.0096%. Then `CC(C)(C)S(=O)(=O)c1ccccc1-c1noc(-c2ccccc2)c1C(N)=O`, with -4.58%; and `COc1ccc(CN2C(CC(=O)Nc3cccnc3)c3ccc(C(F)(F)F)cc3S2(=O)=O)cc1` (centres undefined), with -5.81%; and `O=C1Oc2ccccc2C(=O)/C1=C/c1ccccc1O`, with 1.41%. For the compound `CCOC(=O)c1ccc(N2C(=O)CC(N(C)Cc3ccccc3)C2=O)cc1` (centres undefined), the potentiation is -5.22%.

`Cn1cc(/C=C/C(=O)N2CCCC(C(=O)c3ccc(C(F)(F)F)cc3)C2)cn1` (centres undefined): the potentiation is -1.59%. `CC(C)(C)C(=O)OCc1nc(-c2ccc(O)c(O)c2)cs1`: the potentiation is 70.4% (active).

In the case of `COc1ccccc1CNC(=O)c1cc(-c2cc(Cl)ccc2C)n[nH]1`, the potentiation is -2.11%. Then `COc1ccc(CCn2ccc(O)c(Cc3ccc(Cl)cc3Cl)c2=O)cc1OC`, with -38.7%; and `CC(=O)N1CCN(c2ccccc2NC(=S)NC(=O)c2cc3ccccc3o2)CC1`, with 1.52%. Then `COCCn1c(=NC(=O)c2ccccc2[N+](=O)[O-])sc2cc(S(C)(=O)=O)ccc21`, with 74.4% (active). With `Cc1occc(=O)c1OCc1c(Cl)cccc1Cl`, the potentiation is -9.29%.

On to `CC(C)CCNC(=O)C1CCC(CNc2c(N3CCC(C)CC3)c(=O)c2=O)CC1` (centres undefined), for which the potentiation is -6.3%.

With `COc1cccc(-c2cnc(OC(C)(C)C)nc2OC(C)(C)C)c1`, the potentiation is -5.2%.

Turning to `COc1cccc(NC(=O)C2(C)CCN2C(=O)CCC2CCCC2)c1` (centres undefined), the potentiation was -1.05%. For the compound `Cc1ccc(Cc2c(-c3ccco3)nc3ccc(Cl)cn23)cc1`, the potentiation is -4.9%.

On to `COCCNC(=O)C1CCN(C(=O)C2CC(=O)N(c3ccc(C)cc3)C2)CC1` (centres undefined), for which the potentiation was -6.43%. For `O=C(NCCCn1ccnc1)C(=O)NCC1OCCN1S(=O)(=O)c1cc(F)ccc1F` (centres undefined), the potentiation was -2.44%. For the compound `O=C(C/C(=N\NC(=O)c1ccccc1Br)C(F)(F)F)c1cccs1`, the potentiation was -15%. With `CCCC(=O)N1CCC1(C)C(=O)NCc1ccc(C(C)C)cc1` (centres undefined), the potentiation was -0.154%.

In the case of `O=C(CC(CC(=O)c1ccccc1)c1ccco1)c1ccccc1`, the potentiation was -4.42%. Then `COc1cc(C(=S)N2CCOCC2)cc(OC)c1OC(=O)c1ccc([N+](=O)[O-])cc1[N+](=O)[O-]`, with 136% (active); and `COc1cccc(CNC(=O)Cn2c(=O)oc3cc(S(=O)(=O)N4CCCCC4)ccc32)c1`, with -3.62%; and `O=S(=O)(Cc1cc(Cl)nc(-c2cccnc2)n1)c1ccccc1`, with 11.9%. Regarding `CCCCn1c(N)c(N(CCC(C)C)C(=O)c2ccc(COc3ccccc3)o2)c(=O)[nH]c1=O`, the potentiation is -0.984%. With `COc1cc([N+](=O)[O-])cc([N+](=O)[O-])c1NC(=O)N1CCOCC1`, the potentiation was -13.5%.

For the compound `COc1ccc(-c2onc3ccc(C(C)=O)cc23)cc1`, the potentiation is 28%. For the compound `NC1=NC(c2ccc([N+](=O)[O-])cc2)N(c2ccc(F)cc2)C(N)=N1` (centres undefined), the potentiation is 0.113%. In the case of `CCOc1ccc(N2C(=O)CC(N(CCc3ccc(OC)c(OC)c3)C(=S)Nc3ccccc3)C2=O)cc1` (centres undefined), the potentiation was -3.21%. For `O=c1[nH]c(=S)[nH]c(O)c1/C=C1\C=Nc2ccccc21`, the potentiation is -32.7%. For the compound `Cc1nn(C)c(C)c1S(=O)(=O)N1CCc2ccccc21`, the potentiation was 3.69%. Take `Cn1ncc2c(N3CCCCC3)nc(NCCCO)nc21`: the potentiation is -3.76%. As for `COc1ccc(-c2nnc(SC(=O)N3c4ccccc4Sc4ccccc43)o2)cc1`, the potentiation is 72.5% (active). Then `COc1ccc(OC)c(S(=O)(=O)N2CCCC(C(=O)N3CCC(C(N)=O)CC3)C2)c1` (centres undefined), with 7.76%.

On to `CN(Cc1ccccc1)C(=O)COC(=O)/C=C/c1ccc2c(c1)OCO2`, for which the potentiation is -10.6%. Take `O=C(Nc1cc(F)ccc1F)c1ccc2c(=O)n3c(nc2c1)CCC3`: the potentiation was -9.48%. Then `CCCCC(=O)Nc1nnc(S(=O)(=O)N(C)Cc2ccco2)s1`, with -7.89%; and `COc1cccc(N(CC(=O)NCc2ccccc2)C(=O)CCC(=O)Nc2nccs2)c1`, with -2.58%. For the compound `COC(=O)[C@H]1C[C@H](OC(=O)NCc2ccccc2)[C@@]2(O)CN(S(=O)(=O)c3ccc(C)cc3)CC2[C@H]1C(=O)OC` (some centres undefined), the potentiation is -0.0644%. Turning to `Cc1ccc(-c2cn3cc(C)ccc3n2)cc1`, the potentiation was 6.89%. Consider `CC(C)CCNC(=O)c1cccnc1Sc1ccccc1`, for which the potentiation was -21.6%. `O=C(Oc1ccc(Br)cc1C(=S)N1CCOCC1)c1cccc([N+](=O)[O-])c1`: the potentiation was -0.594%. In the case of `Cc1ccc(S(=O)(=O)N2CCC3(CC2)OCCO3)c(C)c1`, the potentiation was -6.31%. `CCOC(=O)C1C(c2ccc(O)cc2)NC(=O)NC1(O)C(F)(F)F` (centres undefined): the potentiation is -0.717%. For `CC(=O)CC[C@@H](C)O[C@@H]1OC(C)[C@H](O)CC1O` (some centres undefined), the potentiation was -9.1%. With `COc1ccccc1C(=O)Nc1ccc(OCc2nnc3c4ccccc4c(C)nn23)cc1`, the potentiation was 9.9%. Then `COc1ccc(N2CC(C(=O)NCCS(=O)(=O)N3CCN(c4ccccc4)CC3)CC2=O)cc1` (centres undefined), with -8.09%; and `CC(Oc1cccc(Cl)c1)C(=O)NC1CC(C)(C)NC(C)(C)C1` (centres undefined), with -22.7%; and `COc1ccc(N(C(=O)c2cccnc2)S(=O)(=O)c2ccc(OC)c(OC)c2)cc1`, with 0.917%.

On to `CN1CCC2(CC1)NC(=O)NC2=O`, for which the potentiation is 11.5%. In the case of `O=C1Nc2ccc(Br)cc2/C1=N/N=C/C1=C(N2CCOCC2)C(=C\c2ccccc2)/CC1`, the potentiation is -26.8%. Then `O=C(NC(C(=O)NCCN1CCOCC1)C12CC3CC(CC(C3)C1)C2)C1CCCCC1` (centres undefined), with -3.19%.

For the compound `CCC(C)NC(=O)C1CCCN(C(=O)NC2CCCCC2)C1` (centres undefined), the potentiation is 2.71%. Next, `CCCC(=O)N1c2ccc(-c3csc(N)n3)cc2CC1C` (centres undefined): -21.2%; `CCCc1cc(=O)[nH]c2nnc(SCC(=O)Nc3nnc(SCC)s3)n12`: -13.8%.

Regarding `CCN(CC)CCCC(C)n1c2nc(=O)[nH]c(=O)c-2nc2cc(Cl)ccc21` (centres undefined), the potentiation is 80.2% (active). With `COc1ccccc1Cc1c(-c2ccc(Cl)cc2)nc2ccc(Cl)cn12`, the potentiation was -4.81%. `COC(=O)CSc1ccc2nnc(CCNS(=O)(=O)c3ccc(C)cc3)n2n1`: the potentiation is 71.3% (active). Next, `CCOC(=O)CSc1nnc(NC(=O)C2CC(=O)N(c3ccc(F)cc3)C2)s1` (centres undefined): -2.95%.

Turning to `NC(=O)c1cc(S(=O)(=O)N2CCCC2)ccc1OCc1ccc(F)cc1`, the potentiation is -13.4%.

Consider `CC(=O)NC1=NC(=O)CS1`, for which the potentiation was -7.96%. Next, `O=C1C=C(c2cccc(Br)c2)C[C@@H](c2ccc(F)cc2)C1`: -7.26%; `COc1ccc(/C=C(\NC(=O)c2ccc(OCC(C)C)cc2)C(=O)OCc2ccco2)cc1`: -7.94%; `Cc1cc(C)cc(C(=O)N(CCc2ccccc2)C2=CC3CCC(C2)N3C)c1` (centres undefined): -8.31%. `Cc1ccc2cccc(OCCCOc3ccccc3CO)c2n1`: the potentiation is -2.17%. Next, `N/C(=N\OC(=O)N1c2ccccc2Sc2ccccc21)c1ccc(Br)cc1`: 86.3% (active); `COc1cccc(CNc2ncc(-c3ccccc3)n2C)c1`: -30.3%; `COCCn1c(=O)[nH]c(=O)c2cc(C(=O)c3cc(OC)ccc3O)cnc21`: -0.0764%. Next, `Nc1nc(SCC(=O)NCCN2CCOCC2)nc2sc3c(c12)CCC3`: -8.51%; `COc1ccc(C(C)(O)c2nc(-c3ccc(C)c(C)c3)cs2)cc1` (centres undefined): -10.5%; `CC12CN3CCN(CC(C3)/C1=N\NC(=O)c1ccccc1N)C2`: -0.591%. Regarding `CCOC(=O)c1cc2c(=O)[nH]c(C(Cl)(Cl)Cl)nc2o1`, the potentiation is 7.93%. Then `CCO[C@@H]1OC(C(=O)NC2CC2)=C[C@H](C)[C@H]1CCCO`, with -6.01%; and `CNC(=O)/C(C#N)=C/c1c(F)cccc1Cl`, with 21.1%.
